The text below walks through data of ChEMBL document CHEMBL1157539, “Thousands of chemical starting points for antimalarial lead identification” (Nature, 2010).

Holding throughout (format): functional
Assay [1] deals with Plasmodium falciparum. Description: GSK_TCMDC: Inhibition of Plasmodium falciparum 3D7 in whole red blood cells, using parasite LDH activity as an index of growth. Test compounds present at 2uM.
In assay [2] the test system is Plasmodium falciparum. Description: GSK_TCMDC: Inhibition of Plasmodium falciparum Dd2 in whole red blood cells, using parasite LDH activity as an index of growth. Test compounds present at 2uM.
The subject of the next assay is HepG2. Description: GSK_TCMDC: Percent inhibition of human HepG2 cell line. Test compounds present at 10uM.

For orientation: Inhibition means the percentage by which the read-out fell short of the control. Read a low Inhibition as a weak effect. Consider `CCCNC(=O)Nc1cc2cc(-c3cccc(CN4CCCCC4)c3)ccc2n2c(C)nnc12`, for which the Inhibition amounted to 100% in the assay with Plasmodium falciparum [1], 50% with Plasmodium falciparum [2] and 60% with HepG2.
As for `Fc1ccc2nc(Nc3nc(-c4ccccn4)cs3)sc2c1`, the Inhibition in the assay with Plasmodium falciparum [1] worked out at 100%; in the assay with Plasmodium falciparum [2] it was 100%; with HepG2, 42%.
`CCN1CCN(CCCCNc2c3ccccc3nc3ccccc23)CC1.Cl`: the Inhibition with Plasmodium falciparum [1] is 100%; in the assay with Plasmodium falciparum [2], 0%; with HepG2 it was 22%.
For `O=C(Nc1cccc(-c2cc3ccccc3[nH]2)c1)C1CCN(Cc2ccccc2O)CC1`, in that order: 95%, 25% and 34%.
For `CC(=O)Nc1ccc2[nH]cc(C3CCN(CC4CCN(C(=O)/C=C/c5ccc(Cl)c(Cl)c5)CC4)CC3)c2n1`, in that order: 100%, 99% and 21%.
Turning to `CCSc1ccc(C)cc1CON1C(N)=NC(N)=NC1(C)C.Cl`, the Inhibition in the assay with Plasmodium falciparum [1] was determined as 94%; with Plasmodium falciparum [2], 96%; with HepG2 it was 66%.
`CN(C)CCN(C)Cc1cccc(-c2cccc(NC(=O)c3cccc(C#N)c3)c2)c1.O=C(O)C(F)(F)F`: the Inhibition is given as 92% in the assay on Plasmodium falciparum [1], 10% in the assay on Plasmodium falciparum [2] and 0% with HepG2.
On to `c1ccc(Oc2ccc(Nc3ccnc(Nc4cccc(CNCCCN5CCOCC5)c4)n3)cc2)cc1`, for which the Inhibition was determined as 100% with Plasmodium falciparum [1], 50% in the assay with Plasmodium falciparum [2] and 0% in the assay with HepG2.
The matching figures for `Cc1cccc2nc(-c3ccc(-c4cccc(NC(=O)NCc5ccccc5)c4)cc3)[nH]c12`: 95%, 0% and 25%.
The matching figures for `Cl.NC1(C(=O)O)Cc2ccc(Cl)cc2C1` (stereo not drawn): 93%, 1% and 0%.
As for `N#Cc1ccc(N[C@@H](CC2CCCCC2)C(=O)Nc2ccc(-c3ccccc3)cc2)c2ccccc12.O=C(O)C(F)(F)F`, the Inhibition in the assay on Plasmodium falciparum [1] is 100%; in the assay on Plasmodium falciparum [2], 99%; in the assay with HepG2, 34%.
Regarding `Cc1n[nH]c2ccc(-c3cc(OC[C@@H](N)Cc4ccccc4)cnc3-c3ccccc3OCc3cccc(F)c3)cc12.O=C(O)C(F)(F)F`, the Inhibition in the assay with Plasmodium falciparum [1] stood at 91%; in the assay on Plasmodium falciparum [2], 91%; with HepG2, 55%.
For `Cc1cc(F)ccc1-c1nc(NCCCN2CCCC2=O)nc2c1ccc(=O)n2-c1c(F)cccc1F`, the results for the Inhibition in the assay with Plasmodium falciparum [1], in the assay with Plasmodium falciparum [2] and in the assay with HepG2 were 88%, 80% and 0%, respectively.
For `COc1cc2c(cc1OC)C(C(=O)Nc1ccc(C(F)(F)F)cc1)C(c1cccs1)N(C)C2=O` (stereo not drawn), the Inhibition in the assay on Plasmodium falciparum [1] was determined as 99%; in the assay on Plasmodium falciparum [2] it was 86%; in the assay with HepG2, 31%.
The matching figures for `O=C(/C=C/c1ccc(Cl)c(Cl)c1)NCCCCCN1CCC(NC(=S)Nc2ccc(Cl)c(Cl)c2)CC1`: 99%, 65% and 29%.
In the case of `CN(C)CCN(C)Cc1ccc(-c2ccc3c(Nc4ccc(F)cc4Cl)ccnc3c2)o1`, the Inhibition in the assay with Plasmodium falciparum [1] stood at 100%; in the assay with Plasmodium falciparum [2], 100%; with HepG2, 31%.
Turning to `Cc1ccc(Nc2nc(C)cc(N3CCN(c4ccccc4)CC3)n2)cc1`, the Inhibition in the assay with Plasmodium falciparum [1] is given as 93%; in the assay on Plasmodium falciparum [2], 72%; in the assay with HepG2 it was 4%.
As to `COc1ccc2c(OC)ccc(CNCCCCCCNCc3ccc(OC)c4ccc(OC)cc34)c2c1.CS(=O)(=O)O`, the Inhibition in the assay with Plasmodium falciparum [1] came to 100%; in the assay on Plasmodium falciparum [2], 98%; in the assay on HepG2, 100%.
With `CC1CCN(Cc2c(O)ccc3c(O)c(-c4nc5ccccc5s4)c(=N)oc23)CC1`, the Inhibition is 98% in the assay on Plasmodium falciparum [1], 99% with Plasmodium falciparum [2] and 2% in the assay with HepG2.
For `CCOc1cc(C(=O)Nc2ccc3nc(N4CCN(C)CC4)cc(C)c3c2)cc(OCC)c1OCC`, in that order: 97%, 50% and 14%.
For `Cc1cc(N[C@@H](CC(C)C)C(=O)NC2CCCC2)nc(NCc2ccccc2C)n1.O=C(O)C(F)(F)F`, in that order: 98%, 44% and 2%.
The matching figures for `CC(C)CNCc1cccc(-c2ccc(CNC3CCN(Cc4ccccc4)CC3)cc2)c1.O=C(O)C(F)(F)F`: 100%, 99% and 44%.
Consider `COc1cc(NC(=O)Nc2ccc(Br)cc2C(=O)Nc2ccc(Br)cc2)cc(OC)c1OC`, for which the results for the Inhibition in the assay on Plasmodium falciparum [1], with Plasmodium falciparum [2] and with HepG2 were 99%, 98% and 0%, respectively.
The matching figures for `CC(C)c1ccc(NC(=O)Nc2ccc(Cn3ncc(N4CCCNCC4)c(Cl)c3=O)cc2)cc1.O=C(O)C(F)(F)F`: 85%, 27% and 11%.
The matching figures for `COc1ccc(-n2nc(C)cc2C(=O)NCc2ccc(-c3c(C)noc3C)cc2)cc1`: 100%, 92% and 3%.
The matching figures for `COc1ccc(F)cc1-c1ccccc1CNC(=O)CN(C)S(=O)(=O)c1cc(C)cc(Cl)c1C`: 92%, 73% and 0%.
With `COc1cc(Cc2cnc(N)nc2N)cc(OCCCN2C(=O)c3ccccc3C2=O)c1OC`, the Inhibition in the assay with Plasmodium falciparum [1] stood at 96%; with Plasmodium falciparum [2] it was 0%; in the assay on HepG2, 0%.
Consider `COc1ccccc1Cc1c(C)nc2nc(N)nc(N)c2c1C.Cl`, for which the Inhibition with Plasmodium falciparum [1] is listed as 96%; in the assay on Plasmodium falciparum [2] it was 2%; with HepG2 it was 69%.
The matching figures for `CCn1c(Cc2ccccc2)nnc1SCC(=O)N1c2ccccc2Sc2ccccc21`: 99%, 96% and 0%.
The matching figures for `CN1CCC(NCc2cccc(-c3ccc(S(=O)(=O)NCCN4CCCC4)s3)c2)CC1.O=C(O)C(F)(F)F`: 91%, 1% and 10%.
The matching figures for `O=C(Nc1cccc(C(F)(F)F)c1)NC1CCN(c2ccnc3ccccc23)CC1.O=C(O)C(F)(F)F`: 100%, 43% and 23%.
